High-throughput results (PubChem)
EP2 modulator – modulators of human EP2 prostaglandin E2 receptor. P43116. EP2-expressing cells, cAMP HTRF FRET, PGE2 co-stimulation. induction, % at 25 µM. hit rate 0.83% among 260,000. AID 940;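 active = compounds whose cAMP rise, as percent of the full-agonist control response, exceeds 60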;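 also: rat C6 glioma line stably carrying human EP2 under a CMV promoter; the protocol text gives 20 µM as final concentration; 100% = response of wells given 1 µM PGE2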
EP2 antag – EP2 receptor (human) inhibition | hit rate 0.52% among 260,000 | P43116 | C6 glioma cells expressing human EP2, cAMP TR-FRET; cells stimulated with saturating PGE2 | inhibition, % at 25 µM;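 active = percent inhibition above 40 after rounding to a whole number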;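 also: rat C6 glioma host cells with rolipram phosphodiesterase inhibitor present; the protocol text gives 20 µM as final concentration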
KCC2 mod – modulates chloride dependent transport by human KCC2; AID 1456; B-score of Tl+ flux slope (higher = more flux/activation; lower = inhibition) at 10 µM; Q9H2X9; KCC2 cells, thallium flux FluoZin-2 fluorescence; hit rate 2.2% among 190,000;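 active = thallium flux slope and its plate-corrected score both differing from the plate sample mean at a set confidence after two filtering rounds, in either direction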;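 also: slope of fluorescence scaled to starting intensity during 10 to 20 s after thallium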
Target sequence (Q9H2X9 whole entry, looked up): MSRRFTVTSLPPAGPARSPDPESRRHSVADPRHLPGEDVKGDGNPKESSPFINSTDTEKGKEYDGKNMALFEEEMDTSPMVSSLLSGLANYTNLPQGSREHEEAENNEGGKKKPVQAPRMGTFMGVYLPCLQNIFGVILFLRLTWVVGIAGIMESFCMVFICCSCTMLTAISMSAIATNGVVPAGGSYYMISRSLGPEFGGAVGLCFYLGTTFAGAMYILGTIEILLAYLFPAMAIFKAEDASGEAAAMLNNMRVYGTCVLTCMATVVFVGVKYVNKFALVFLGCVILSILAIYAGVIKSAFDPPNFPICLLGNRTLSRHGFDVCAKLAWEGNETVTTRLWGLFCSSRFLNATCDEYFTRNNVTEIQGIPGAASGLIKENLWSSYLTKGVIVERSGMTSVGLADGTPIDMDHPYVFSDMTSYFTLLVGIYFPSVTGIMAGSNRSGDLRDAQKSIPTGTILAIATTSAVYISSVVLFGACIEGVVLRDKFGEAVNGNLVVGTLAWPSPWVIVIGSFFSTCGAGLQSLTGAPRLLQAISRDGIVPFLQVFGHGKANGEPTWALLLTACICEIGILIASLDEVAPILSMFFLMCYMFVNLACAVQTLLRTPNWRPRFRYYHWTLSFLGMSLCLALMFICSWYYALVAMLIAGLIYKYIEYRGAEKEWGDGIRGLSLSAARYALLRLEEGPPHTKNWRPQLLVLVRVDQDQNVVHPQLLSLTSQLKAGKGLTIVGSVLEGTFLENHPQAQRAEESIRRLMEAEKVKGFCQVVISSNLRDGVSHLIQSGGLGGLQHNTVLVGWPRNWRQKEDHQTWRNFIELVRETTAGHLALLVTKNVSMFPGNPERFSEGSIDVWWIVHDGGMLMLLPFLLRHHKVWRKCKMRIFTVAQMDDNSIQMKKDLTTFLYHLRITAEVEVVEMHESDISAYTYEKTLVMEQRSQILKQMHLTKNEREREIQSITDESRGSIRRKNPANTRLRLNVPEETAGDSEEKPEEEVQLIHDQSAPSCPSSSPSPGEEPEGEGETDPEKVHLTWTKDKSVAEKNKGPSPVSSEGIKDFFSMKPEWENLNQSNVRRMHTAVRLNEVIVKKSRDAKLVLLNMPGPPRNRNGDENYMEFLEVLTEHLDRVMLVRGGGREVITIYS
S1P3 antag – blocks the human S1P3 receptor; Q99500; CHO S1P3 NFAT-BLA reporter, FRET fluorescence, antagonist mode; inhibition, % at 4.98 µM; hit rate 0.27% among 170,000;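 active = inhibition above the plate cutoff, the mean inhibition of test wells on that plate plus 3 SD, cut at about 28% in these data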;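 also: cells challenged with S1P at its EC80 of 0.8 µM; blue over green emission ratio from cleaved BLA substrate after 4 h stimulation; 0% = S1P-stimulated wells and 100% = unstimulated DMSO-only wells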
KCC2 sec1 – KCC2 (human) modulation, secondary assay | HEK293-KCC2, thallium flux, FluoZin2 fluorescence; hits give high values | shares compounds with KCC2 mod | hit rate 15% among 3,700 | normalised thallium flux (F/F0 slope) at 10 µM;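 active = thallium flux slope above the same plate's solvent-only control mean plus 3 SD; inconclusive = the two replicate wells disagree; inactive = no significant difference from solvent-only control wells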
KCC2 bumet counter – thallium flux persisting under bumetanide in KCC2 cells, counter-screen secondary assay | HEK293-KCC2 + bumetanide/ouabain, thallium flux FluoZin2; hits give high values | shares compounds with KCC2 mod | hit rate 49% among 3,700 | AID 1714 | normalized thallium flux at 10 µM;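 active = thallium entry rate above the same plate's blocked-transporter control wells by more than 3 SD; inconclusive = the two repeat wells disagree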;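 also: raw slope of fluorescence over initial fluorescence between 10 and 20 s after thallium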
KCC2 secondary2 – confirmation of human KCC2 transport modulators; shares compounds with KCC2 mod; HEK293-KCC2, thallium flux FluoZin2 fluorescence; actives lie on both sides; F/F0 rise rate, 10–20 s post-thallium; normalized thallium flux at 10 µM; hit rate 23% among 3,700;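 active = thallium flux slope more than 3 SD above or below the plate's solvent-only control mean, mostly below; inconclusive = the two repeat wells disagreed; inactive = no significant shift from solvent-only controls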;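 also: raw slope with 0.1% DMSO as baseline and bumetanide as block control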
HEK293 Tl flux – counter-screen for KCC2 modulators: effect in parental HEK293 cells; hit rate 46% among 3,700; thallium flux FluoZin2, ouabain; baseline-ratio fluorescence slope, 10–20 s after thallium; thallium flux rate (normalised fluorescence) at 10 µM; shares compounds with KCC2 mod;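 active = thallium flux rate significantly above the same plate's solvent-only control wells, beyond their mean plus 3 SD; inconclusive = the two replicate wells gave conflicting results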
KCC2 ouabain – modulates human KCC2 on retest with ouabain; raw Tl+ flux slope (below DMSO = inhibition, above = activation) at 10 µM; shares compounds with KCC2 mod; HEK293-KCC2, thallium flux FluoZin2 fluorescence; bidirectional: low = inhibitor, high = activator; AID 1717; hit rate 48% among 3,700;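 active = thallium flux slope beyond 3 SD from same-plate DMSO control mean in most replicates, usually higher, sometimes lower; inconclusive = repeat tests gave conflicting results; inactive = no significant difference from controls in most replicates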;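 also: slope of initial-normalized fluorescence between seconds 10 and 20 after thallium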
HEK counter2 – acts in parental HEK cells, second KCC2 counter-screen. shares compounds with KCC2 mod. HEK293 parental, thallium flux FluoZin-2 fluorescence slope. hit rate 33% among 3,700. thallium flux slope at 10 µM;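 active = thallium flux slope above the same plate's solvent-control mean plus 3 SD in both duplicate wells; inconclusive = duplicate wells that disagreed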;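 also: run without ouabain in cells lacking the KCC2 cotransporter; slope of fluorescence scaled to its starting value between 10 and 20 s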
Active calls of the source: *; ? = inconclusive; / = no result shown. Shown are actives, neighbours in structure and some others; about 3.1% of the full set was active somewhere.

SMILES	EP2 modulator	EP2 antag	KCC2 mod	S1P3 antag	KCC2 sec1	KCC2 bumet counter	KCC2 secondary2	HEK293 Tl flux	KCC2 ouabain	HEK counter2
c1ccc2c(c1)[nH]c1c(N3CCC4(CC3)OCCO4)ncnc12	-32	16	/	/	0.0061	0.0049	0.032	0.0078	0.018	0.012
CCOC(=O)c1cccc(NC(=O)CSc2nnc(C)c(=O)[nH]2)c1	10	8	/	/	/	/	/	/	/	/
Cn1c(=S)[nH]c2ccccc21	13	0	/	/	/	/	/	/	/	/
Cc1ccc(Cl)cc1N1CCN(C(=O)Cc2csc(Nc3nc(=S)[nH]c4ccccc34)n2)CC1	-3	11	19*	-18	0.013*	0.053*	?	0.032*	0.054*	0.014*
COCCCn1c(SCC(=O)Nc2cc(OC)ccc2OC)nnc1-c1ccoc1C	-27	7	/	/	/	/	/	/	/	/
Cc1noc(C(=O)NCc2ccc(F)cc2)c1Cl	15	10	6.8*	/	0.0085	0.0067	0.029	0.007	0.021	0.0095
S=c1[nH]nc(Nc2cccc3ccccc23)s1	-24	15	30*	-3	0.0078*	0.023*	0.017*	0.0088*	0.016*	0.0099
O=C(NC(=S)Nc1nc(-c2cccc([N+](=O)[O-])c2)cs1)c1cc(Cl)ccc1Cl	-49	16	6.1*	-3	0.0097	0.011*	0.032	0.0088*	0.027*	0.01*
Cc1cccnc1NC(=S)NC(=O)c1cccs1	11	6	/	/	/	/	/	/	/	/
COc1cccc(C2NC(=O)NC(C)=C2C(=O)OC(C)(C)C)c1 (configuration not stated)	-16	6	/	/	/	/	/	/	/	/
Cn1cc(Br)c(C(=O)Nc2nccs2)n1	7	12	-0.056	-8	/	/	/	/	/	/
S=c1[nH]c2ccccc2n2cccc12	54	8	22*	4	0.017*	0.087*	?	0.028*	0.048*	0.018*
Nc1cccc2[nH]c(C(F)(F)F)nc12	-7	6	1.1	-19	/	/	/	/	/	/
C(=N\Nc1nc(-c2ccccc2)cs1)/c1ccncc1	-64	26	/	-14	/	/	/	/	/	/
COCCCn1c(SCC(=O)Nc2c(C)cccc2C)nc2ccccc2c1=O	36	6	/	/	/	/	/	/	/	/
C/C(=N\NC(=O)c1cccc([N+](=O)[O-])c1)c1cccs1	-10	9	3.8*	6	0.011	0.023*	0.034	0.017*	?	?
CCCC(=O)N(CCC)Cc1cc2cc(OC)ccc2[nH]c1=O	-51	8	/	/	/	/	/	/	/	/
S=c1[nH]nc(-c2cccs2)n1/N=C/c1c(Cl)cccc1Cl	26	10	34*	-1	0.019	0.042*	0.03	0.022*	0.029*	0.019*
CCn1c2ccccc2c2nnc(NN)nc21	17	4	1.3	5	/	/	/	/	/	/
C/C(=N\Nc1ccc(C(=O)O)cc1)c1ccc(S(=O)(=O)NCc2ccco2)cc1	-29	12	4.5*	-6	0.0087	0.0068	0.032	0.0072	0.021	0.01*
Cc1[nH]c2ccccc2c1SCC(=O)N1CCN(c2ccccc2)CC1	-11	10	-3.9*	/	0.0076	0.0043	0.022*	0.0071	0.015*	0.0095
CC(C)c1c(O)nc(SCC(=O)Nc2ccccc2F)[nH]c1=O	-18	13	/	/	/	/	/	/	/	/
CC(C)NC(=S)N=Nc1c(O)[nH]c2ccc(C(C)C)cc12	5	6	4.1*	-1	0.0079	0.013*	0.032	0.015*	?	0.014*
CCOC(=O)C1=C(C)OC(N)=C(C#N)C1c1ccc(-c2ccc(Cl)c(Cl)c2)o1 (configuration not stated)	-2	9	/	/	/	/	/	/	/	/
CCCOc1ccc(CN(CCC#N)C(=S)NC(=O)c2ccccc2)cc1	27	4	80*	9	0.055*	0.11*	0.074*	0.1*	0.11*	0.055*
SMILES	EP2 modulator	EP2 antag	KCC2 mod	S1P3 antag	KCC2 sec1	KCC2 bumet counter	KCC2 secondary2	HEK293 Tl flux	KCC2 ouabain	HEK counter2
CCn1c(SCC(=O)N2CCCC(C)C2)nnc1-c1cccs1 (configuration not stated)	4	10	/	/	/	/	/	/	/	/
CCN1CCCC1CN(Cc1cc2cc(C)ccc2[nH]c1=O)C(=O)Nc1ccccc1Cl (configuration not stated)	-17	16	/	/	/	/	/	/	/	/
O=C(CCS(=O)(=O)Cc1ccccc1)Nc1nc2c(s1)CCCC2	34	-1	/	-7	0.0056	0.0046	0.022*	0.0075	?	0.01
CCC(c1nnnn1C1CCCCC1)N(Cc1cc2cc(OC)ccc2[nH]c1=O)CC1CCCO1 (configuration not stated)	29	3	/	/	/	/	/	/	/	/
Cc1ccc(Cn2nnc3c(=O)[nH]c(C4CCN(S(=O)(=O)c5ccc(F)cc5)CC4)nc32)cc1	17	/	-3*	/	0.017	0.0048	0.025*	0.0072	0.014	0.011
CCCCc1nnc(NC(=O)Cn2cnc3ccccc3c2=O)s1	29	6	0.61	2	/	/	/	/	/	/
CC(c1ccccc1F)n1cc(C(=O)NCCCN2CCOCC2)nn1 (configuration not stated)	2	10	/	/	/	/	/	/	/	/
COc1cccc(C2c3c(oc4ccc(F)cc4c3=O)C(=O)N2CCCN2CCOCC2)c1 (configuration not stated)	-2	/	11*	-6	0.0071	0.011*	0.03	0.013*	?	0.014*
COc1ccc(C(O)CN2CCC3(CC2)CC(O)c2ccc4ccccc4c2O3)cc1 (configuration not stated)	-93	9	/	/	/	/	/	/	/	/
O=C1C=C(c2ccccc2)OC1=O	-22	7	/	/	/	/	/	/	/	/
COc1ccccc1NC(=O)CSc1nnc(CSCc2ccc(F)cc2)n1C	-45	6	/	/	/	/	/	/	/	/
COc1ccc(-c2nnc(S/C(=C/c3ccc(Cl)cc3)C(=O)O)o2)cc1	-23	4	-3*	-11	0.0082	0.0055*	0.023*	0.0077	0.016*	0.0099
CN1CCN(C2CCNCC2)CC1	-21	10	/	/	/	/	/	/	/	/
CC(=O)NCC1CCCN(c2nc3nonc3nc2N(C)Cc2ccccc2)C1 (configuration not stated)	7	10	-7*	5	0.0098	0.0065	0.029*	0.0044	0.016*	0.012
Cc1ncsc1C(=O)N1CCC[C@H](Cn2cc(C(=O)N3CCOCC3)nn2)C1	-2	/	/	/	/	/	/	/	/	/
